In PubChem BioAssay (Tox21) one finds Potency data, which are given here for 40 compounds.

The structures appear in SMILES notation. Results filed as inconclusive are left out. Entries that show only a call come without a potency. Active and inactive are the calls of the source. The call rests on the fitted dose curve; in most records, active means well fitted activation curve with a large enough effect in the signal ratio in the repeat runs (not every such curve was filed as active); inconclusive means weak or mixed curves, or effect the other way; inactive means no such curve, though single readings can be large or run the other way; the % refers to the signal ratio.

Sequence of Peroxisome proliferator-activated receptor gamma (Homo sapiens) (P37231 whole entry, looked up): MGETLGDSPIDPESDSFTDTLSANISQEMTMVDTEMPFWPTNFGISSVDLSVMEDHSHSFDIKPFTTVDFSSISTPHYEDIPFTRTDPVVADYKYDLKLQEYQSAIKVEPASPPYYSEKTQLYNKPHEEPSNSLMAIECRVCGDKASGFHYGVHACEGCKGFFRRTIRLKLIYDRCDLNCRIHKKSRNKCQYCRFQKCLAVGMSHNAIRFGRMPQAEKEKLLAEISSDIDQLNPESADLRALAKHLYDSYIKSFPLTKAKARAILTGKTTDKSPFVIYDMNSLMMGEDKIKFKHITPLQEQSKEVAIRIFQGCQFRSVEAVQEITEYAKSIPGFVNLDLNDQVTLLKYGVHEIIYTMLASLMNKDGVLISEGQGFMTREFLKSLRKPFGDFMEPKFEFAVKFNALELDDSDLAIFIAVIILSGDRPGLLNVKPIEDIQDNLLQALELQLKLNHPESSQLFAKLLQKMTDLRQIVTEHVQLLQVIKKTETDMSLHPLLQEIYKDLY

The target of this test is Peroxisome proliferator-activated receptor gamma (Homo sapiens) (UniProt P37231). In words: qHTS assay to identify small molecule agonists of the peroxisome proliferator-activated receptor gamma (PPARg) signaling pathway (AID 743094). To be noted: HEK293H PPARg-UAS-bla, beta-lactamase FRET ratio, 17 h; series mostly up to 57 µM. An excerpt:
U.S. Tox21 Program National Center for Advancing Translational Sciences [NCATS] NIH Chemical Genomics Center [NCGC] U.S. Environmental Protection Agency [EPA] National Institutes of Environmental Health Sciences [NIEHS] National Toxicology Program [NTP] U.S. Food and Drug Administration [FDA] Tox21 Assay Overview: The peroxisome proliferator-activated receptors (PPARs) are lipid-activated transcription factors of the nuclear receptor superfamily with three distinct subtypes namely PPAR alpha, PPAR delta (also called PPAR beta) and PPAR gamma (PPARg). All these subtypes heterodimerize with Retinoid X receptor (RXR) and these heterodimers regulate transcription of various genes. PPAR-gamma receptor (glitazone receptor) is involved in the regulation of glucose and lipid metabolism. To identify the compounds that activate PPAR-gamma signaling, GeneBLAzer PPAR gamma UAS-bla HEK293H cell line (Invitrogen, Carlsbad, CA, USA) containing a beta-lactamase reporter gene under control of the control of an upstream activator sequence (UAS) stably integrated into HEK293H cells was used to screen Tox21 compound library.
Tox21 Assay Protocol Summary: PPARg-bla cells were dispensed at 3000 cells/6uL/well in 1536-well black wall/clear bottom plates using a Multidrop Combi (Thermo Fisher Scientific, Waltham, MA) dispenser. After the assay plates were incubated at 37C and 5% CO2 for 5 h, 23 nL of compounds dissolved in DMSO, positive controls or DMSO only was transferred to the assay plate by a Pintool station (Kalypsys, San Diego, CA). The assay plates were incubated at 37C for 17 h. After 1 uL of LiveBLAzerTM B/G FRET substrate was added using a Bioraptr Flying Reagent Dispenser (FRD) workstation (Beckman Coulter, Indianapolis, IN, USA), the plates were incubated at room temperature for 1 h, and fluorescence intensity was measured by an Envision plate reader (PerkinElmer, Shelton, CT).
Consider `CC1=C(C(=O)O)N2C(=O)[C@@H](NC(=O)[C@H](N)c3ccccc3)[C@H]2SC1`, for which the Potency entry was “inactive”.
For `CCC(C)C(=O)OCCc1ccccc1` (stereo not given), the Potency entry was “inactive”.
The same measure for `COc1ccc2c(c1)c1c3n2CCN(C)C3=NCC1`: “inactive”; for `C=C(C)C1CC=C(C)C(=O)C1` (stereo not given): “inactive”; for `O=C(CN1CCNCC1)NC1CCCCC1`: “inactive”.
The same measure for `CC1(C)Oc2ccc(C#N)cc2[C@@H](N2CCCC2=O)[C@@H]1O`: “inactive”; for `Cc1c(NC(=O)c2cccnc2)c(=O)n(-c2ccccc2)n1C`: “inactive”.
As for `CCC(=O)c1c(O)cc(O)cc1O`, the Potency entry was “inactive”.
Take `CC(=O)C1C(=O)C=C(C)OC1=O` (stereo not given): the Potency result was “inactive”.
The same measure for `O=C(NCN1CCOCC1)c1cnccn1`: “inactive”.
The same measure for `Cc1cc(-c2ccccc2)nnc1NCCN1CCOCC1`: “inactive”; for `OC[C@@H](O)C(O)[C@@H](O)CO` (stereo not given in full): “inactive”; for `C[C@H]1[C@@H](c2ccccc2)NC(=O)N1C`: “inactive”.
The same measure for `C=CC/C=C/C`: “inactive”; for `CCCCOCCOC(=O)COc1ccc(Cl)cc1Cl`: “inactive”; for `O=C(O)CNC(=O)CNC(=O)CNC(=O)CSC(=O)c1ccccc1`: “inactive”.
`O=C1CCC(=O)N1Cl`: the Potency entry is “inactive”.
For the compound `CC(C)(C)NC[C@H](O)COc1cccc2c1CCCC2=O`, the Potency result was “inactive”.
For `CN(C)C(C)(C)CO`, the Potency entry was “inactive”.
The same measure for `C=C(C)[C@@H]1CC=C(C)C(=O)C1`: “inactive”; for `CC(C)Cn1cnc2c1c(=O)n(C)c(=O)n2C`: “inactive”.
The same measure for `CN(C)CCCO[C@@H]1[C@H]2OC(C)(C)O[C@H]2O[C@@H]1C(O)CO` (stereo not given in full): “inactive”; for `O=C1OCCO1`: “inactive”.
The same measure for `CCC(=O)CC`: “inactive”.
Regarding `N[C@@H](CSCCCO)C(=O)O`, the Potency result was “inactive”.
On to `CC1CC(=O)CC(C)(C)C1` (stereo not given), for which the Potency entry is “inactive”.
As for `CCNC(=O)NCc1cccc(Cl)c1`, the Potency entry was “inactive”.
For `O=NN(CCCl)C(=O)NC1CCCCC1`, the Potency result was “inactive”.
As to `CCC[C@@H]1C[C@@H](C(=O)N[C@@H]([C@H]2O[C@H](SC)[C@H](O)[C@@H](O)[C@H]2O)[C@@H](C)O)N(C)C1`, the Potency result is “inactive”.
The same measure for `CC(C)[C@H]1CC[C@H](C)C[C@@H]1O`: “inactive”; for `CCCC(=O)Nc1ccc(OCC(O)CNC(C)C)c(C(C)=O)c1` (stereo not given): “inactive”.
Take `CC(=O)O[C@@H]1CC2CCC1(C)C2(C)C` (stereo not given in full): the Potency entry was “inactive”.
The same measure for `O=C(O)CCCCCC(=O)O`: “inactive”.
For the compound `Cc1ccnc(N)c1`, the Potency result is “inactive”.
`COC(=O)c1cc(Cl)cc(Cl)c1`: the Potency result is “inactive”.
The same measure for `CC(=O)CC(=O)OC(C)(C)C`: “inactive”; for `CCCC(=O)OC/C=C(\C)CCC=C(C)C`: “inactive”; for `Cc1ncc([N+](=O)[O-])n1CC(C)O` (stereo not given): “inactive”.
As for `O=[N+]([O-])c1c(Cl)cc(Cl)cc1Cl`, the Potency entry was “inactive”.
The same measure for `CC(C)=CCC[C@@](C)(O)[C@H]1CC=C(C)CC1`: “inactive”.
